Several values for one entry are separate records, joined by “and”; a condition that tells them apart may be missing. Equal entries are not always repeated. Activity calls are given as the source filed them.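 The calls were made as follows, unless noted: active = compounds whose cell count with miR-34 switched on is under 0.7 times the count with it off; inactive = the rest.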
How the values were obtained:
[1] = sensitizers of A549 cells to miR-34 induction, primary screen, imaging, A549 dox-inducible miR-34, nuclei and caspase counts (AID 1347080); settings: A549 miR-34 inducible, Hoechst nuclei count, 48 h
[2] = target: NAD(+) hydrolase SARM1 (Homo sapiens) (UniProt Q6SZW1); experiment: SARM1 TIR NADase inhibitors, cell lysate, NAD-Glo luminescence (AID 1508614;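 active = compound whose remaining NAD level is above about 45 nM, limit read from the data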;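 also: higher remaining NAD means stronger inhibition of SARM1 NADase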); settings: SAM-TIR HEK293T lysate NADase, at 1 µM, stronger effect = higher value
[3] = target: Mitogen-activated protein kinase 7 (Homo sapiens) (UniProt Q13164); experiment: ERK5 transactivation activators in reporter cells, primary screen, cell-based, HTS (AID 1508626;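 active = luciferase signal above three times the same-plate solvent-only control wells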;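 also: luciferase driven by Gal4-ERK5 fusion binding five Gal4 sites before minimal TATA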); settings: HeLa Gal4-ERK5 transactivation, 18 h, at 5 µM, stronger effect = higher value
[4] = survival rescue of mitochondrial mutant cells in low glucose, primary screen, MELAS cybrids, Rieske KO mouse fibroblasts, CellTiter-Glo (AID 1508586;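 active = mean z-score across replicates of 1.96 or higher in either the MELAS or the Rieske mutant cell line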;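 also: z relative to plate mean and SD of compound and empty wells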)
[5] = viability rescue of complex I mutant cybrids, primary screen, cell-based, galactose medium, ATP luminescence (AID 1645843;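 active = z-score of at least 1.8 in each of two replicates, scored against plate mean and spread of sample wells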;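 also: positive z means more ATP and so rescue of galactose-driven cybrid death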); settings: complex I mutant cybrid cells, 72 h, stronger effect = higher value
[6] = inhibitors of Cryptococcus chitosan production, flow cytometry, Cibacron Brilliant Red staining (AID 1347148; call rule not given here;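 also: compound exposure lasted three days at 37 degrees C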); settings: Cryptococcus neoformans chitosan, stronger effect = lower value; at 10 µM unless noted
[7] = phospholipid biosynthesis inhibitors in animal cells, primary screen, cell-based, LOPAC library, screen 4 (AID 1347384; call rule not given here); settings: phospholipid biosynthesis inhibition screen, at 10 µM
[8] = stronger effect = lower value, cell number ratio, induced over uninduced
[9] = measured here: relative caspase fold change +Dox/-Dox
[10] = measured here: total cells with miR-34 induction, stronger effect = lower value
[11] = measured here: total cells without miR-34 induction
[12] = MELAS cybrid survival, CellTiter-Glo 48 h, stronger effect = higher value
[13] = Rieske KO mouse fibroblast survival, CellTiter-Glo 72 h

Chain of Mitogen-activated protein kinase 7 (Homo sapiens) (Q13164 whole entry, looked up, the tested form may be a part): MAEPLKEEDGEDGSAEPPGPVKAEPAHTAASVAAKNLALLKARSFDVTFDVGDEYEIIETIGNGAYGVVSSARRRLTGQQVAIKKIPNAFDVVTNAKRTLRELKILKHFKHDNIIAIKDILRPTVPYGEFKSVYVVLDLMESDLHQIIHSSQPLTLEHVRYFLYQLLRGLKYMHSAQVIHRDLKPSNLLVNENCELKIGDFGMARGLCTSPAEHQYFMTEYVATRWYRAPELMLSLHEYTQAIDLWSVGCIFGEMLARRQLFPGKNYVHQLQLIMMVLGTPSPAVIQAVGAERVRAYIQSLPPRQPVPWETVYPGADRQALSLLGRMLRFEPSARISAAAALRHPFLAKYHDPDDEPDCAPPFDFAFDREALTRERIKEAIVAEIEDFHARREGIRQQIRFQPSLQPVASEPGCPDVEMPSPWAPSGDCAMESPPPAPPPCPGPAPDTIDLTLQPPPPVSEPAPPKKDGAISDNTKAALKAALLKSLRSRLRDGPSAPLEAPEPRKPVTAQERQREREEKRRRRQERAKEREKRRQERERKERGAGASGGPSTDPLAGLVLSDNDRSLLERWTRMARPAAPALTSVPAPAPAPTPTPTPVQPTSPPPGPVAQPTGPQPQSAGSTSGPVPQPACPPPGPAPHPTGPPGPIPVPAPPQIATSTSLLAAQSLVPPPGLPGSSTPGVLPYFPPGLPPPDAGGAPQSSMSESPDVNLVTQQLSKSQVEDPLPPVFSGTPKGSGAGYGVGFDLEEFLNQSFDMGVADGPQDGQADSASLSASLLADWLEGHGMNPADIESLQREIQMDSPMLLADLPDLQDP
Chain of NAD(+) hydrolase SARM1 (Homo sapiens) (Q6SZW1 whole entry, looked up, the tested form may be a part): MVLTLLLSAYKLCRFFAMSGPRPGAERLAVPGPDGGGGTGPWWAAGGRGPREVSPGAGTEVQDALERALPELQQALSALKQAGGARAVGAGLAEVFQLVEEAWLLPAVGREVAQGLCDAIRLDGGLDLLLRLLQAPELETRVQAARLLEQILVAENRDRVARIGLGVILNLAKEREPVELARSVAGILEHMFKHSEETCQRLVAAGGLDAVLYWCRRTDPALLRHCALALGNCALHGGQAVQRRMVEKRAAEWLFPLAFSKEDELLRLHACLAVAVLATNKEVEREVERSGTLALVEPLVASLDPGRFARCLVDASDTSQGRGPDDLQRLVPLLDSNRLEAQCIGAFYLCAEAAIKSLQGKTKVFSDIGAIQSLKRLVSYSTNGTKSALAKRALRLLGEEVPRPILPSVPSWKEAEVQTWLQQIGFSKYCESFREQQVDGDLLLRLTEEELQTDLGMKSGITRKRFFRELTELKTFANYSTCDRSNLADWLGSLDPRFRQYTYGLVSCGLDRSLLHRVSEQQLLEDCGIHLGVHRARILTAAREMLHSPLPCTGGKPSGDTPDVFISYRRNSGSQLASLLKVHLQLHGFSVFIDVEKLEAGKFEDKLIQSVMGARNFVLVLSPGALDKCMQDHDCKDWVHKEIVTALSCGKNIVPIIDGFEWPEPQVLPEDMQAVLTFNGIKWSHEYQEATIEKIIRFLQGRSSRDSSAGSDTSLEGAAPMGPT

SMILES	fold change [1, 8]	fold change [1, 9]	cell count [1, 10]	cell count [1, 11]	remaining NAD [2]	luciferase signal [3]	z-score [4, 12]	z-score [4, 13]	z-score [5]	fold fluorescence [6]	outcome [7]
CC(=O)OCC1=C(C(=O)O)N2C(=O)[C@@H](NC(=O)CSc3ccncc3)[C@H]2SC1	0.915 (inactive)	4.65	11600	12700	10 nM (inactive)	32 AU (inactive)	–	–	–	–	–
O=C(O)c1cc(O)c(O)c(O)c1	0.943 (inactive)	4.52	11500	12200	10 nM (inactive)	100 AU (inactive)	–	–	–	–	–
Oc1c(I)cc(I)c2cccnc12	0.894 (inactive)	1.48	10900	12200	10 nM (inactive)	16 AU (inactive)	–	–	–	–	–
COc1ccc(CN(CCN(C)C)c2ncccn2)cc1	0.86 (inactive)	3.03	11900	13800	10 nM (inactive)	60 AU (inactive)	–	–	–	–	–
CCCCNc1c(C(=O)OCC)c(C)nc2c1cnn2CC	1.09 (inactive) and 0.956 (inactive) and 0.928 (inactive)	1.73 and 0.694 and 0.876	9150 and 8740 and 7780	8430 and 9140 and 8370	–	–	2.27 (active)	1.7	0.17 (inactive) and 0.34 (inactive)	–	–
O=C(O)CCCCC1CCSS1 (stereo unspecified)	1.15 (inactive)	0.668	6920	6020	10 nM (inactive)	–	–	–	–	–	–
O=C1OC(c2ccc(O)cc2)(c2ccc(O)cc2)c2ccccc21	0.823 (inactive)	1.14	10900	13200	10 nM (inactive)	84 AU (inactive)	–	–	–	–	–
CN1CCN(c2cc3c(cc2F)c(=O)c(C(=O)O)cn3-c2ccc(F)cc2)CC1	0.87 (inactive)	0.995	6840	7860	10 nM (inactive)	–	–	–	–	–	–
COc1cc(C(=O)NC2CCCNC2)cc(OC)c1OC (stereo unspecified)	0.933 (inactive) and 1.06 (inactive)	1.12 and 0.508	9210 and 8810	9870 and 8310	–	–	-0.284 (inactive) and -1.2 (inactive)	-0.165 and -1.23	0.125 (inactive)	–	–
CCC(=O)O[C@H]1[C@H](O[C@@H]2[C@@H](C)[C@H](O[C@H]3C[C@@](C)(OC)[C@@H](O)[C@H](C)O3)[C@@H](C)C(=O)O[C@H](CC)[C@@](C)(O)[C@H](O)[C@@H](C)C(=O)[C@H](C)C[C@@]2(C)O)O[C@H](C)C[C@@H]1N(C)C	0.893 (inactive)	3.7	11600	12900	10 nM (inactive)	180 AU (active)	–	–	–	–	–
O=C(CCBr)N1CCN(C(=O)CCBr)CC1	0.869 (inactive)	2.68	6360	7310	10 nM (inactive)	92 AU (inactive)	–	–	–	–	–
Nc1ccc(C(=O)O)cc1	0.846 (inactive)	0.809	10600	12500	10 nM (inactive)	40 AU (inactive)	–	–	–	–	–
CCOC(N)=O	0.875 (inactive)	3.55	11200	12800	10 nM (inactive)	24 AU (inactive)	–	–	–	–	–
NC(=O)c1ccc([N+](=O)[O-])cc1Cl	0.897 (inactive)	3.38	11800	13200	10 nM (inactive)	180 AU (inactive)	–	–	–	–	–
CCCCCCc1ccc(O)cc1O	0.901 (inactive)	1.55	11000	12200	10 nM (inactive)	20 AU (inactive)	–	–	–	–	–
O=c1cc(CO)occ1O	0.923 (inactive)	0.344	9020	9780	–	–	0.152 (inactive)	-0.154	1.06 (inactive)	–	–
Cc1cc(C(C)(C)C)c(O)c(C(C)(C)C)c1	0.871 (inactive)	0.986	10700	12300	10 nM (inactive)	20 AU (inactive)	–	–	–	–	–
COCc1c(C(C)C)nc(C(C)C)c(/C=C/[C@@H](O)C[C@@H](O)CC(=O)O)c1-c1ccc(F)cc1	1.07 (inactive)	1.46	1320	1240	–	–	-1.23 (inactive)	-0.402	-2.23 (inactive)	–	–
CC(=O)OCC(COC(C)=O)OC(C)=O	0.85 (inactive)	3.03	10700	12600	10 nM (inactive)	8 AU (inactive)	–	–	–	–	–
CCCCCC(C)N (stereo unspecified)	0.893 (inactive)	1.93	11000	12400	10 nM (inactive)	–	–	–	–	–	–
CC1CCC(NC(=O)N(CCCl)N=O)CC1 (stereo unspecified)	0.814 (inactive)	5.15	9380	11500	10 nM (inactive)	44 AU (inactive)	–	–	–	–	–

SMILES	fold change [1, 8]	fold change [1, 9]	cell count [1, 10]	cell count [1, 11]	remaining NAD [2]	luciferase signal [3]	z-score [4, 12]	z-score [4, 13]	z-score [5]	fold fluorescence [6]	outcome [7]
Cc1cccc(C(=O)O)c1O	0.963 (inactive)	0.915	8670	9000	10 nM (inactive)	68 AU (inactive)	–	–	–	–	–
CN1CCN(C2=Nc3cc(F)ccc3Cc3ccccc32)CC1	0.822 (inactive) and 0.853 (inactive)	1.3 and 0.98	5980 and 8510	7280 and 9980	–	–	-0.621 (inactive)	0.127	-0.47 (inactive) and -0.18 (inactive)	–	–
CC(=O)NO	0.922 (inactive)	0.946	11300	12300	10 nM (inactive)	52 AU (inactive)	–	–	–	–	–
COc1ccc(C2C(=O)c3ccccc3C2=O)cc1	0.879 (inactive)	2.05	11100	12700	10 nM (inactive)	172 AU (inactive)	–	–	–	–	–
CN1CCCN=C1COC(=O)C(O)(c1ccccc1)C1CCCCC1 (stereo unspecified)	0.832 (inactive)	3.67	10300	12400	10 nM (inactive)	80 AU (inactive)	–	–	–	–	–
O=C(O)c1ccc(S(=O)(=O)N(Cl)Cl)cc1	0.899 (inactive)	0.716	11500	12800	10 nM (inactive)	48 AU (inactive)	–	–	–	–	–
CC(=O)Nc1ccc(S(=O)(=O)Nc2ccc([N+](=O)[O-])cc2)cc1	0.908 (inactive)	3.51	11400	12500	10 nM (inactive)	24 AU (inactive)	–	–	–	–	–
CC(=O)Oc1cccc(O)c1	0.87 (inactive)	5.2	11300	13000	10 nM (inactive)	20 AU (inactive)	–	–	–	–	–
CN(C)CCCSc1ccccc1NC(=O)/C=C/c1ccccc1	0.891 (inactive) and 1.14 (inactive)	0.895 and 0.508	7810 and 9010	8770 and 7880	–	–	0.109 (inactive)	-0.0543	-0.09 (inactive) and 0.525 (inactive)	–	–
C[C@@H]1CN(c2c(F)c(F)c3c(=O)c(C(=O)O)cn(C4CC4)c3c2F)C[C@H](C)N1	0.896 (inactive)	0.855	8680	9690	10 nM (inactive)	–	–	–	–	–	–
OCc1ccccc1O	0.861 (inactive)	4.19	10600	12400	10 nM (inactive)	28 AU (inactive)	–	–	–	–	–
Nc1ccc(C(=O)Oc2ccccc2)c(O)c1	0.872 (inactive)	1.07	9720	11100	10 nM (inactive)	84 AU (inactive)	–	–	–	–	–
CC1(C)S[C@@H]2[C@H](NC(=O)C(C(=O)O)c3ccccc3)C(=O)N2[C@H]1C(=O)O (stereo partly specified)	0.874 (inactive)	0.602	11000	12600	10 nM (inactive)	84 AU (inactive)	–	–	–	–	–
O=c1c(-c2ccccc2)c1-c1ccccc1	0.804 (inactive)	1.52	4690	5830	–	–	–	–	-1.44 (inactive)	–	–
Nc1ccc(C(=O)O)c(O)c1	–	–	–	10200 and 11500 and 13800	10 nM (inactive)	44 AU (inactive)	-0.177 (inactive) and -0.201 (inactive) and 0.567 (inactive)	-0.173 and -0.712 and -0.26	0.45 (inactive)	–	–
O=C(c1ccc(F)cc1)C1CCN(CCn2c(=S)[nH]c3ccccc3c2=O)CC1	0.921 (inactive) and 0.889 (inactive)	1.65 and 1.01	8480 and 7360	9210 and 8290	–	–	–	–	-0.715 (inactive) and -0.61 (inactive)	–	–
CNCCCCOc1ccccc1Cc1ccccc1	0.954 (inactive) and 0.995 (inactive)	1.55 and 0.924	7470 and 8010	7840 and 8050	–	–	–	–	-1.31 (inactive) and -0.275 (inactive)	–	–
O=C(O)c1ccccc1Nc1cccc(C(F)(F)F)c1	–	–	–	–	10 nM (inactive)	56 AU (inactive)	-0.231 (inactive) and 0.292 (inactive) and -0.218 (inactive)	-0.153 and 0.0506 and 0.216	0.44 (inactive)	5.28 [at 177.8 µM] (inactive)	–
C[C@@H]1CN(CCCn2c3ccccc3c3ccccc32)C[C@H](C)N1	0.959 (inactive)	0.675	8000	8340	–	–	–	–	-0.695 (inactive)	–	–
CC(C)(Oc1ccc(CCNC(=O)c2ccc(Cl)cc2)cc1)C(=O)O	–	–	–	–	10 nM (inactive)	40 AU (inactive)	-0.161 (inactive) and 0.38 (inactive) and -0.46 (inactive)	-0.148 and 0.0926 and -0.592	0.225 (inactive) and 0.83 (inactive)	9.76 [at 138.2 µM] (inactive)	inactive
CC[N+](C)(CC)CCOC(=O)C(O)(c1ccccc1)C1CCCCC1 (stereo unspecified)	0.958 (inactive)	1.3	8830	9210	10 nM (inactive)	–	–	–	0.47 (inactive)	–	–
